# Source: PubChem BioAssay (The Scripps Research Institute Molecular Screening Center)
# Most compounds without a hit are left out; they make up all but 2.9% or so of the library.
# ADAM17 inh = ADAM17 inhibitors, primary screen, biochemical, QFRET | Disintegrin and metalloproteinase domain-containing protein 17 (Homo sapiens), P78536 | recombinant ADAM17, EDANS/DABCYL FRET peptide cleavage | inhibition, % at 6.95 µM | 0.83% of 370,000 active;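 active = inhibition above the mean of compounds lying between control limits plus 3 SD, set per campaign, cut at about 8.5% in these data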;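 also: 0% = DMSO-only wells as the low control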
# PLCb3 inh = human PLC-beta3 inhibitors, primary screen, biochemical, fluorescence. 0.18% of 370,000 active. 1-phosphatidylinositol 4,5-bisphosphate phosphodiesterase beta-3 (Homo sapiens), Q01970. Purified PLC-beta3, fluorogenic substrate. inhibition, % at 12.2 µM;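 also: 0% = median of compound wells on plate and 100% = full blocker control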
# Target sequence (Q01970 whole entry, looked up): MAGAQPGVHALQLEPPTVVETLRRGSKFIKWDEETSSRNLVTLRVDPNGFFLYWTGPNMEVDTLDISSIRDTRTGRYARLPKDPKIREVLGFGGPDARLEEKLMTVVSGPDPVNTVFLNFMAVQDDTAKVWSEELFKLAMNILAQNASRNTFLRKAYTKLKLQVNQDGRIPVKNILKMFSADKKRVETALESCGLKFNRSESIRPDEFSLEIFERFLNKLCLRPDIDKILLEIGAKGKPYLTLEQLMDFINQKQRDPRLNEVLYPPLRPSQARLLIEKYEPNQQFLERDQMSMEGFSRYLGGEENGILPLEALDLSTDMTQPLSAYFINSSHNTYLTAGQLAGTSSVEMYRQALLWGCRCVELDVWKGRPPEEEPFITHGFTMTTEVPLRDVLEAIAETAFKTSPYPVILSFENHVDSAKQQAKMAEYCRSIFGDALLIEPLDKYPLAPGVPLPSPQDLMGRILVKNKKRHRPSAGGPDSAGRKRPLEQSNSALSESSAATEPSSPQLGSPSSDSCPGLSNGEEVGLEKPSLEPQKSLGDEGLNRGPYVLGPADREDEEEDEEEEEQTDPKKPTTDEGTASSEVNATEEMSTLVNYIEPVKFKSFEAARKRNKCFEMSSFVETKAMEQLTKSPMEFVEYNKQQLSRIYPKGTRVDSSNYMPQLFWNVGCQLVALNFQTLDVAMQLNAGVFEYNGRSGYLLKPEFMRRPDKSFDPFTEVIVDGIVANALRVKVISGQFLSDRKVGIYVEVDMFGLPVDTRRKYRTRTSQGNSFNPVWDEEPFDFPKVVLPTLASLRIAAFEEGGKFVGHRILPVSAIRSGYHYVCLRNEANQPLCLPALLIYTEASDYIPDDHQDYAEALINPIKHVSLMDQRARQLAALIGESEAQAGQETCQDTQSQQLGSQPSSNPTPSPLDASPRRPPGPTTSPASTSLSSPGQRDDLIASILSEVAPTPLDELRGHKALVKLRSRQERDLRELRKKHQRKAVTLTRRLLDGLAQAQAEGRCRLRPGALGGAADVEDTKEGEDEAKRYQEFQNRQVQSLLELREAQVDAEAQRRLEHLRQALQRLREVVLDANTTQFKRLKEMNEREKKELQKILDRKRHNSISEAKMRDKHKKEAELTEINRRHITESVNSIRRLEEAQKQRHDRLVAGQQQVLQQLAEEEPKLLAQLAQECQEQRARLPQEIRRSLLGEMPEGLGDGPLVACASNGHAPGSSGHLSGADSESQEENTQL
# PLCg1 inh = PLC-gamma1 enzyme inhibitors, primary screen, biochemical, fluorescence, purified enzyme; AID 720700, 2013; 1-phosphatidylinositol 4,5-bisphosphate phosphodiesterase gamma-1 (Homo sapiens), P19174; fluorogenic substrate; inhibition, % at 12.2 µM; 0.84% of 370,000 active; in the data active = inhibition above about 9.5%
# KLK7 zymogen act = proKLK7 zymogen activators, primary screen, biochemical, fluorescence intensity; Kallikrein-7 (Homo sapiens), P49862; purified proKLK7, EDANS-DABCYL substrate fluorescence; 100% is mature enzyme control, 0% vehicle; activation, % at 7 µM; 0.9% of 370,000 active;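 active = activation above the mean of all tested compounds plus 3 SD, computed per campaign excluding outliers beyond control limits, cut at about 13% in these data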
# ADAM10 inh = human ADAM10 inhibitors, primary screen, biochemical, QFRET, HTS; 0.62% of 370,000 active; inhibition, % at 7 µM; recombinant ADAM10, EDANS/DABCYL FRET peptide cleavage, 3 h; Disintegrin and metalloproteinase domain-containing protein 10 (Homo sapiens), O14672;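 active = inhibition above a per-campaign cutoff equal to the mean of compounds falling between control-based bounds plus 3 SD, cut at about 20% in these data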;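 also: 0% = DMSO wells while the 100% control is not disclosed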
# PLCg1 ctr = PLC-gamma1 enzyme inhibitors, counter-screen for PLC-beta3 inhibitor project, biochemical, fluorescence | shares compounds with PLCg1 inh | purified PLC-gamma1, fluorogenic substrate | inhibition, % at 12.3 µM | 3.1% of 3,300 active; in the data active = inhibition above about 9.5%
# PLCb3 confirm = PLC-beta3 inhibitor confirmation, biochemical, fluorescence, purified enzyme; 1% of 3,300 active; fluorogenic substrate fluorescence; AID 743261, 2014; shares compounds with PLCg1 inh; inhibition, % at 12.3 µM
# Active calls of the source: *; i = inactive; / = no result given. Rule as the data show it, unless noted: active = inhibition above about 11%; inactive = the rest.
SMILES,ADAM17 inh,PLCb3 inh,PLCg1 inh,KLK7 zymogen act,ADAM10 inh,PLCg1 ctr,PLCb3 confirm
O=C(NCCc1ccc(Cl)cc1Cl)c1cncc(Br)c1,-10.4,-0.3,10.7*,-0.1,-0.4,-5.7,-1.8
CCOCCCNC(=O)C1(O)c2ccccc2NC(=O)N1c1ccc(C)c(C)c1 (stereo not drawn),2.4,3.1,6.8,-1.0,4.6,/,/
COC(=O)C12OCC34C(CC5C(C)=C(O)C(=O)CC5(C)C3C(O)C1O)OC(=O)C(OC(=O)C=C(C)C)C24 (stereo not drawn),5.3,6.7,12.3*,-0.4,10.4,-1.8,-5.9
CCOc1ccc(NC(=O)CCNC(=O)Cn2cnc3ccccc3c2=O)cc1,-4.2,-8.7,9.6*,-0.9,3.0,-1.5,0.6
Nc1nnc(COc2ccccc2)s1,3.1,0.7,10.9*,0.2,0.7,-4.9,0.0
Cc1ccc(-c2nc3c(Cl)cc(C(F)(F)F)cn3c2Cc2ccsc2)cc1,1.3,-0.7,0.4,-0.5,11.4,/,/
Cc1occc1C(=O)NCc1ccc2c(c1)OCO2,7.9,4.4,10.6*,-0.1,-0.4,-7.1,-0.8
COc1ccccc1Cc1c(C2CCCCC2)nc2ccc(Cl)cn12,-4.7,-12.4,-5.0,-0.1,-12.0,/,/
Cn1c(=O)c2c(ncn2CCC(=O)N/N=C/c2ccccc2)n(C)c1=O,2.5,10.8*,10.8*,0.1,3.1,-4.8,-0.8
OCC[C@H]1C[C@H](O)[C@@H](O)[C@]2(CCCc3ccccc3O2)O1,3.9,10.7*,-0.4,-0.5,14.3,4.9,3.5
O=C(Nc1ncc([N+](=O)[O-])s1)C1CCN(S(=O)(=O)c2cnc[nH]2)CC1,5.6,13.3*,6.8,0.1,8.9,-0.8,0.4
COC(=O)[C@@]12CCCCC3=C1N(CCC3)C(=O)[C@H]2CC(=O)N1CCN(C(=O)C2CC2)CC1,1.6,2.1,4.0,0.8,-12.3,/,/
CCN(CC)CCOC(=O)c1ccc(NC(=O)CCCN2C(=O)/C(=C/c3cccs3)SC2=S)cc1,0.7,-7.2,0.0,-2.9,3.9,/,/
CCCCN(C(=O)CNC(=O)c1ccco1)C(C(=O)NC1CCCC1)c1ccc(OC)cc1 (stereo not drawn),-1.3,-1.0,11.7*,0.7,0.5,-3.1,-2.4
Cc1ccc(Oc2ccc(/C=N/O)cn2)cc1,-2.8,0.8,14.1*,-0.4,2.0,-2.0,1.9
CCOc1ccc(Br)cc1C(=S)N1CCCC1,-0.5,0.6,2.3,0.5,-1.9,/,/
COc1cccc(/C=C2\Oc3cc(OCC(=O)N4CCC[C@H]4C(=O)O)ccc3C2=O)c1,-7.6,-461.2,-344.7,2.6,-43.0,/,/
Nc1c(C(=O)N/N=C/c2ccc([N+](=O)[O-])cc2)cnn1-c1ccccc1,4.3,-0.9,10.5*,-0.7,10.5,4.8,6.3
COC(=O)C[C@@H]1CC[C@H]2[C@@H](COc3ccc(NC(=O)c4cc(C)on4)cc3C(=O)N2C)O1,1.1,1.8,1.2,0.2,0.7,/,/
Cc1ccccc1CNC(=O)C1CCCN(c2ncccn2)C1 (stereo not drawn),-6.7,-9.3,-12.1,0.3,-21.3,/,/
CC1=C(c2ccccc2)C(O)(c2ccccc2)C(C)C1=O (stereo not drawn),3.4,4.8,14.1*,-0.1,2.8,-2.1,-1.8
COc1ccccc1-c1cc(C(=O)Nc2ccc(F)cc2F)no1,4.2,5.3,11.7*,0.7,5.0,-117.8,-105.1
CCC(Sc1nc(C)cc(C)n1)C(=O)Nc1cc(C)on1 (stereo not drawn),4.4,10.9*,11.2*,0.1,2.1,-5.9,-1.2
CCOC(=O)C1(CC2CC2)CCN(S(=O)(=O)C[C@]23CC[C@H](CC2=O)C3(C)C)CC1,5.0,4.7,11.9*,-0.1,9.8,-1.3,2.1
COCc1cc(C)nc2sc(C(=O)Nc3nccs3)c(N)c12,-20.1,i,i,4.0,-76.5,/,/
SMILES,ADAM17 inh,PLCb3 inh,PLCg1 inh,KLK7 zymogen act,ADAM10 inh,PLCg1 ctr,PLCb3 confirm
COc1ccc(C(=O)N2CCN(CCCc3ccccc3)CC2)cc1OC,-1.3,-1.2,0.6,-0.6,-1.7,/,/
Cc1cccn2c(=O)c3cc(C(=O)NCCc4ccccc4)c(=N)n(Cc4ccco4)c3nc12,-218.2,-421.9,-245.5,-8.2,i,/,/
COc1cc(/C=N/O)cc(Br)c1OC,-4.2,1.8,2.2,0.1,4.4,/,/
CCOC(=O)CNC(=O)CN1CCCN(S(=O)(=O)c2ccc(Br)s2)CC1,0.8,2.5,1.8,0.5,1.1,/,/
CCOC(=O)NC(=O)CSc1nc2ccc(OCC)cc2[nH]1,-4.2,-1.2,-3.6,0.0,-0.2,/,/
Cc1cc(O)c(-c2cc(C(=O)Nc3ccc(S(=O)(=O)N4CCOCC4)cc3)[nH]n2)cc1C,2.2,1.1,2.0,0.1,5.9,/,/
O=C(Nc1ccc2c(c1)OCCO2)C1CCN(C(=O)c2ccc(Br)cc2)CC1,-1.1,-1.0,-0.1,-0.1,-0.4,/,/
Cc1ccc(-c2ccc(CN3C(C(C)C)C(=O)N(Cc4cn(CCC5OCCO5)nn4)CCS3(=O)=O)cc2)c(C)c1 (stereo not drawn),5.0,2.1,2.0,-0.4,13.8,/,/
CCCCCCC1CC(CSC(=N)N)OC1=O (stereo not drawn),4.6,5.7,10.6*,0.2,12.0,7.1,-0.1
COc1cccc(/C=N/NC(=O)C(=O)N2CCCCCC2)c1OC,-0.9,-5.9,-2.1,0.9,4.4,/,/
COc1ccc(CC2CCOC2=O)cc1 (stereo not drawn),2.2,3.5,10.1*,0.1,5.8,-7.3,-0.9
CCOc1ccc(C(=O)NNC(=O)c2cc(S(=O)(=O)N3CCOCC3)ccc2Cl)cc1,-2.7,-7.2,-3.6,0.3,-10.7,/,/
COc1ccc(C(=O)NCC(=O)OCCCOC(=O)CNC(=O)c2ccc(OC)c(OC)c2)cc1OC,2.4,5.2,12.4*,-0.2,-4.4,-6.0,-19.4
CCC(=O)NC(Nc1nc(C)cs1)(C(=O)OC)C(F)(F)F (stereo not drawn),0.2,10.7*,7.8,0.4,7.3,-2.8,1.0
CCN(CC)C(=O)C1CCCN(Cc2ccc(N(C)C)cc2)C1 (stereo not drawn),-2.0,-2.1,10.2*,-0.4,-6.4,-2.0,-0.1
C[C@H]1[C@@H](NC(=O)c2ccc(O)cc2)CC[C@@]23CCCN2C(=O)CCC[C@@H]13,-2.8,6.4,-2.9,/,-1.0,/,/
